Experimental data taken from PubChem BioAssay (EPA / NIEHS).
Values joined by “and” are separate entries in the source; they are usually repeats but may differ in a detail not shown here. Identical values can stand only once. More than one record can exist for a structure, and the calls need not agree. Active and inactive are the calls of the source. Rule for the calls: active = hit-call score of the fitted dose curve at least 0.9, where 1 is the maximum; inactive = score below 0.9.

Key:
[1] = read-out: Interleukin-8 (IL8), CXCL8 (gene 3576); experiment: BSK_CASM3C_IL8: BioMAP Diversity Plus: CASM3C Assay for Interleukin-8 (IL8) Biomarker Activity (AID 2283042); conditions: primary human coronary artery smooth muscle cells; actives raise or lower the signal;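 note: IL-8 protein level quantified by ELISA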
[2] = read-out: Human Leukocyte Antigen - DR isotype (HLADR), HLA-DRA (gene 3122); experiment: BSK_CASM3C_HLADR: BioMAP Diversity Plus: CASM3C Assay for Human Leukocyte Antigen - DR isotype (HLADR) Biomarker Activity (AID 2283043); conditions: primary human coronary artery smooth muscle cells; actives raise or lower the signal;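 note: cell-surface HLA-DR protein level quantified by ELISA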
[3] = read-out: Macrophage colony-stimulating factor (MCSF), CSF1 (gene 1435); experiment: BSK_CASM3C_MCSF: BioMAP Diversity Plus: CASM3C Assay for Macrophage colony-stimulating factor (MCSF) Biomarker Activity (AID 2283044); conditions: primary human coronary artery smooth muscle cells; actives raise or lower the signal;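 note: M-CSF protein amount quantified by ELISA after 24 h exposure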
[4] = read-out: Low-density lipoprotein receptor (LDLR), LDLR (gene 3949); experiment: BSK_CASM3C_LDLR: BioMAP Diversity Plus: CASM3C Assay for Low-density lipoprotein receptor (LDLR) Biomarker Activity (AID 2283045); conditions: primary human coronary artery smooth muscle cells; actives raise or lower the signal;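 note: LDLR protein level on the cell surface quantified by ELISA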
[5] = read-out: Monocyte Chemoattractant Protein-1 (MCP1), CCL2 (gene 6347); experiment: BSK_CASM3C_MCP1: BioMAP Diversity Plus: CASM3C Assay for Monocyte Chemoattractant Protein-1 (MCP1) Biomarker Activity (AID 2283046); conditions: primary human coronary artery smooth muscle cells; actives raise or lower the signal;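 note: MCP-1 level quantified by ELISA 24 h after dosing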
[6] = BSK_CASM3C_Proliferation: Cell Proliferation Assessment in the BioMAP Diversity Plus: CASM3C Assay (AID 2283047); conditions: primary human coronary artery smooth muscle cells;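 note: sulforhodamine B total protein stain as relative cell number at 560 nm; sub-confluent cells exposed 48 h before staining; fitted both ways against DMSO so gain or loss of cell number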
[7] = read-out: Monokine induced gamma interferon (MIG), CXCL9 (gene 4283); experiment: BSK_CASM3C_MIG: BioMAP Diversity Plus: CASM3C Assay for Monokine induced gamma interferon (MIG) Biomarker Activity (AID 2283048); conditions: primary human coronary artery smooth muscle cells; actives raise or lower the signal;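 note: MIG protein level measured by ELISA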
[8] = read-out: serum amyloid A (SAA), SAA1 (gene 6288); experiment: BSK_CASM3C_SAA: BioMAP Diversity Plus: CASM3C Assay for serum amyloid A (SAA) Biomarker Activity (AID 2283049); conditions: primary human coronary artery smooth muscle cells; actives raise or lower the signal;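 note: SAA protein level quantified by ELISA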
[9] = BSK_CASM3C_SRB: Viability Assessment in the BioMAP Diversity Plus: CASM3C Assay (AID 2283050); conditions: primary human coronary artery smooth muscle cells;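 note: total protein by SRB staining as cytotoxicity measure in parallel cultures; cells exposed to compound for 24 h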
[10] = read-out: Thrombomodulin, THBD (gene 7056); experiment: BSK_CASM3C_Thrombomodulin: BioMAP Diversity Plus: CASM3C Assay for Thrombomodulin Biomarker Activity (AID 2283051); conditions: primary human coronary artery smooth muscle cells; actives raise or lower the signal;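 note: thrombomodulin protein level measured by ELISA 24 h after dosing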
[11] = read-out: Tissue Factor, F3 (gene 2152); experiment: BSK_CASM3C_TissueFactor: BioMAP Diversity Plus: CASM3C Assay for Tissue Factor Biomarker Activity (AID 2283052); conditions: primary human coronary artery smooth muscle cells; actives raise or lower the signal;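 note: cell surface tissue factor protein level read by ELISA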
[12] = read-out: Interferon-gamma inducible Protein 10 (IP10), CXCL10 (gene 3627); experiment: BSK_hDFCGF_IP10: BioMAP Diversity Plus: hDFCGF Assay for Interferon-gamma inducible Protein 10 (IP10) Biomarker Activity (AID 2283053); conditions: primary human foreskin fibroblasts; actives raise or lower the signal
In short: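 ELISA read-out of IP-10 (CXCL10) from primary human skin fibroblasts, 24 h after compound addition. Gain or loss of signal versus DMSO baseline, bidirectional curve fitting.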

[13] = read-out: Urokinase-type plasminogen activator receptor (uPAR), PLAUR (gene 5329); experiment: BSK_CASM3C_uPAR: BioMAP Diversity Plus: CASM3C Assay for Urokinase-type plasminogen activator receptor (uPAR) Biomarker Activity (AID 2283054); conditions: primary human coronary artery smooth muscle cells; actives raise or lower the signal;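 note: cell-surface uPAR protein level quantified by ELISA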
[14] = read-out: Vascular cell adhesion molecule 1 (VCAM1), VCAM1 (gene 7412); experiment: BSK_CASM3C_VCAM1: BioMAP Diversity Plus: CASM3C Assay for Vascular cell adhesion molecule 1 (VCAM1) Biomarker Activity (AID 2283055); conditions: primary human coronary artery smooth muscle cells; actives raise or lower the signal;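 note: VCAM-1 protein level quantified by ELISA on the cells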
[15] = read-out: Collagen III, COL3A1 (gene 1281); experiment: BSK_hDFCGF_CollagenIII: BioMAP Diversity Plus: hDFCGF Assay for Collagen III Biomarker Activity (AID 2283056); conditions: primary human foreskin fibroblasts; actives raise or lower the signal
In short: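 Response relative to DMSO, fitted in both directions, reflects ELISA-measured collagen III in human primary skin fibroblasts 24 h after compound addition.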

[16] = read-out: Epidermal growth factor receptor (EGFR), EGFR (gene 1956); experiment: BSK_hDFCGF_EGFR: BioMAP Diversity Plus: hDFCGF Assay for Epidermal growth factor receptor (EGFR) Biomarker Activity (AID 2283057); conditions: primary human foreskin fibroblasts; actives raise or lower the signal
In short: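 ELISA readout of EGFR on human dermal fibroblasts (primary foreskin cells), 24 h post-dosing; bidirectional curve fit vs DMSO baseline, gain or loss of signal scored.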

[17] = read-out: Interleukin-8 (IL8), CXCL8 (gene 3576); experiment: BSK_hDFCGF_IL8: BioMAP Diversity Plus: hDFCGF Assay for Interleukin-8 (IL8) Biomarker Activity (AID 2283058); conditions: primary human foreskin fibroblasts; actives raise or lower the signal
In short: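 Fibroblast monolayers (human foreskin, hDFCGF) received test chemical for 24 h before ELISA detection of IL-8; either increases or decreases relative to DMSO count as activity.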

[18] = BSK_hDFCGF_Proliferation: Cell Proliferation Assessment in the BioMAP Diversity Plus: hDFCGF Assay (AID 2283059); conditions: primary human foreskin fibroblasts;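 note: curves fitted for both rise and fall of signal versus DMSO baseline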
In short: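 Primary human foreskin fibroblasts, sub-confluent; […]; 10% TCA fix, 0.1% SRB stain, A560 total protein. Gain/loss fitted bidirectionally vs DMSO control.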

[19] = read-out: Macrophage colony-stimulating factor (MCSF), CSF1 (gene 1435); experiment: BSK_hDFCGF_MCSF: BioMAP Diversity Plus: hDFCGF Assay for Macrophage colony-stimulating factor (MCSF) Biomarker Activity (AID 2283060); conditions: primary human foreskin fibroblasts; actives raise or lower the signal
In short: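 fibroblasts (human foreskin, primary), 24 h post-dose; M-CSF by ELISA; bidirectional fit, DMSO = baseline.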

[20] = BSK_hDFCGF_SRB: Viability Assessment in the BioMAP Diversity Plus: hDFCGF Assay (AID 2283061); conditions: primary human foreskin fibroblasts;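 note: cells exposed to compound for 24 h before the read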
In short: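 SRB-based viability read on primary human skin fibroblasts at 24 h: TCA fixation, 0.1% dye, 560 nm. Gain or loss of signal is fitted against the DMSO negative control.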

Measured: AC50

CCOc1cc(Oc2ccc(C(F)(F)F)cc2Cl)ccc1[N+](=O)[O-]
active: [6] 20 µM | [12] 6.48 µM | [15] 12.9 µM | [16] 14.2 µM | [18] 10.6 µM | [19] 6.77 µM
inactive: all other assays above

COC(=O)c1ccccc1C(=O)OC
inactive: all assays above

CCCN(CCC)c1c([N+](=O)[O-])cc(S(N)(=O)=O)cc1[N+](=O)[O-]
inactive: [4] | [10] | [11] | [15] | [16] | [17] | [19]
active: [1] 33.5 µM [middle of 4 runs] | [2] 34.4 µM [middle of 4 runs] | [3] 36.1 µM [middle of 4 runs] | [4] 39.7 µM | [5] 37.1 µM [middle of 4 runs] | [6] 35.1 µM [middle of 4 runs] | [7] 34.7 µM [middle of 4 runs] | [8] 37.1 µM [middle of 4 runs] | [9] 35.6 µM [middle of 4 runs] | [10] 37.6 µM and 34.1 µM | [11] 21.1 µM and 34.7 µM and 30.7 µM | [13] 34.5 µM [middle of 4 runs] | [14] 36.4 µM [middle of 4 runs] | [15] 30.9 µM and 16.5 µM | [17] 34.5 µM | [18] 24.3 µM [middle of 4 runs] | [19] 32.9 µM and 30.5 µM and 31.2 µM | [20] 21.1 µM and 29.3 µM and 31.4 µM

CON(C)C(=O)Nc1ccc(Cl)c(Cl)c1
not listed: [12]
inactive: all other assays above

C=CC1(C)OC(=O)N(c2cc(Cl)cc(Cl)c2)C1=O (stereo not drawn)
inactive: all assays above

CC(C)C1(C)N=C(c2nc3ccccc3cc2C(=O)O)NC1=O (stereo not drawn)
inactive: all assays above

CN(C)C(=S)SSC(=S)N(C)C
inactive: [1] | [2] | [4] | [8] | [9] | [11] | [13]
active: [3] 12 µM | [5] 20 µM | [6] 12.6 µM | [7] 14.6 µM | [10] 9.88 µM | [12] 2.74 µM | [14] 11.5 µM | [15] 6.36 µM | [16] 5.9 µM | [17] 7.67 µM | [18] 2.76 µM | [19] 4.39 µM | [20] 4.96 µM

C=CCC1=C(C)C(OC(=O)C2C(C=C(C)C)C2(C)C)CC1=O (stereo not drawn)
inactive: [1] | [2] | [3] | [4] | [5] | [7] | [8] | [9] | [10] | [11] | [13] | [14] | [16]
active: [2] 31.7 µM and 32 µM and 27.9 µM | [4] 16.8 µM and 21 µM | [6] 34.4 µM [middle of 4 runs] | [8] 4.17 µM | [10] 16.6 µM and 26.3 µM and 21 µM | [14] 32.5 µM | [15] 21 µM [middle of 4 runs] | [17] 40.3 µM [middle of 4 runs] | [18] 16.5 µM [middle of 4 runs] | [19] 31.2 µM and 38.4 µM and 29.1 µM | [20] 32.4 µM [middle of 4 runs]

CCc1nn(C)c(C(=O)NCc2ccc(C(C)(C)C)cc2)c1Cl
active: [6] 14.4 µM | [10] 13.2 µM | [12] 28.8 µM | [15] 20 µM | [17] 35.4 µM | [18] 20 µM | [19] 23.9 µM | [20] 27.5 µM
inactive: all other assays above

CCCC1COC(Cn2cncn2)(c2ccc(Cl)cc2Cl)O1 (stereo not drawn)
active: [10] 7.5 µM | [18] 4.49 µM
inactive: all other assays above

COc1ccc(C(c2ccc(OC)cc2)C(Cl)(Cl)Cl)cc1
active: [6] 15.1 µM | [9] 18.4 µM | [10] 13.1 µM | [12] 20 µM | [18] 6.21 µM | [19] 9.16 µM | [20] 11 µM
inactive: all other assays above
